Reference: PubChem BioAssay AID652071 (NMMLSC, 2013)

Assay: yeast cytosolic pH changes via V-ATPase – S. cerevisiae, pHLuorin, powder set 4, dose response (AID 652071)
Conditions: S. cerevisiae pHLuorin cytosolic pH fluorescence; series mostly up to 100 µM; response change, sign ambiguous: at the top concentration; call rule not given here

Response change, sign ambiguous, inactive:
CN1CCN(c2ccccc2NC(=O)c2cc(C#N)ccn2)CC1 11.9%
CC(=O)N1CCN(c2ccccc2NC(=O)c2cncc(Cl)n2)CC1 -21.5%
O=C(Nc1ccccc1N1CCCCC1)c1cncc(Cl)n1 -28.4%
O=C(c1occc1-c1ccccc1)N1CCN(c2nc3ccc(F)cc3s2)CC1 78.3%
CN1CCN(c2ccccc2NC(=O)c2cccc(C(N)=O)c2)CC1 -19.6%
CN1CCN(c2ccccc2NC(=O)c2cccc(S(=O)(=O)N(C)C)c2)CC1 14.1%
CN1CCN(c2ccccc2NC(=O)c2ccc(C(F)(F)F)o2)CC1 -7.3%
CN(C)Cc1ccc(C(=O)Nc2ccccc2N2CCCCC2)o1 -16.9%
CC(=O)N1CCN(c2ccccc2NC(=O)c2ccc(Br)o2)CC1 15%
O=C(Nc1ccccc1N1CCCCC1)c1cccc(C(F)(F)F)n1 -18.9%
O=C(Nc1ccccc1N1CCCCC1)c1cc(Cl)ccn1 -24.7%
CN1CCN(c2ccccc2NC(=O)c2cccc(CS(C)(=O)=O)c2)CC1 -10.9%
CC(=O)N1CCN(c2ccccc2NC(=O)c2cncc(C)n2)CC1 -20.8%
CN1CCN(c2ccccc2NC(=O)c2cccc(S(C)(=O)=O)c2)CC1 1.86%
CN1CCN(c2ccccc2NC(=O)c2ccc(S(C)(=O)=O)o2)CC1 -3.21%
CC(=O)N1CCN(c2ccccc2NC(=O)c2cccc(CS(C)(=O)=O)c2)CC1 13.3%
Cc1ccc(C(=O)Nc2ccccc2N2CCN(C)CC2)o1 -17.8%
O=C(Nc1ccccc1N1CCOCC1)c1occc1-c1ccccc1 -14.3%
COCc1cccc(C(=O)Nc2ccccc2N2CCN(C)CC2)c1 6.5%
O=C(Nc1ccccc1N1CCCCC1)c1ccc(C(F)(F)F)o1 -23.6%
Cc1ccnc(C(=O)Nc2ccccc2N2CCN(C)CC2)c1 -9.84%
Cc1cccc(C(=O)Nc2ccccc2N2CCCCC2)n1 -33.3%
CC(=O)N1CCN(c2ccccc2NC(=O)c2ccc(C(C)(C)C)o2)CC1 -2.35%
CN(C)Cc1cccc(C(=O)Nc2ccccc2N2CCCCC2)c1 -22.9%
CC(=O)N1CCN(c2ccccc2NC(=O)c2cccc(S(=O)(=O)N(C)C)c2)CC1 8.75%
CC(=O)N1CCN(c2ccccc2NC(=O)c2cccc(C(F)(F)F)c2)CC1 4.04%
CC(=O)N1CCN(c2ccccc2NC(=O)c2cccc(S(C)(=O)=O)c2)CC1 20.5%
CC(=O)N1CCN(c2ccccc2NC(=O)c2cncc(N)n2)CC1 13.1%
CC(=O)N1CCN(c2ccccc2NC(=O)c2cccc(C(F)(F)F)n2)CC1 30.5%
CN1CCN(c2ccccc2NC(=O)c2cncc(N)n2)CC1 -3.21%
CS(=O)(=O)c1cccc(C(=O)Nc2ccccc2N2CCCCC2)c1 7.01%
CC(=O)N1CCN(c2ccccc2NC(=O)c2cc(Cl)ccn2)CC1 5.48%
O=C(Nc1ccccc1N1CCCCC1)c1ccc(-c2ccccc2)o1 4.4%
CN(C)S(=O)(=O)c1cccc(C(=O)Nc2ccccc2N2CCCCC2)c1 -24.9%
CC(=O)N1CCN(c2ccccc2NC(=O)c2cccc(C)n2)CC1 -39.5%
